An excerpt weighted towards active compounds, which were near 3.4% of everything screened.
GoLoco inh red = RGS12 GoLoco-Gai1 interaction inhibition; P63096; Gai1:RGS12 GoLoco peptide FP, rhodamine, 10 min; Potency, µM (series often up to 61.6 µM), inactives show at the top dose activity, negative = inhibition, usual class: inhibitors; 230,000 tested, 0.44% active; AID 880; active = well fitted inhibition curve with a large enough effect, not every such curve was filed as active; inactive = no such curve, though single readings can be large or run the other way; note: nearly all actives have a fitted effect of over 30% in size
Target sequence (P63096 whole entry, looked up): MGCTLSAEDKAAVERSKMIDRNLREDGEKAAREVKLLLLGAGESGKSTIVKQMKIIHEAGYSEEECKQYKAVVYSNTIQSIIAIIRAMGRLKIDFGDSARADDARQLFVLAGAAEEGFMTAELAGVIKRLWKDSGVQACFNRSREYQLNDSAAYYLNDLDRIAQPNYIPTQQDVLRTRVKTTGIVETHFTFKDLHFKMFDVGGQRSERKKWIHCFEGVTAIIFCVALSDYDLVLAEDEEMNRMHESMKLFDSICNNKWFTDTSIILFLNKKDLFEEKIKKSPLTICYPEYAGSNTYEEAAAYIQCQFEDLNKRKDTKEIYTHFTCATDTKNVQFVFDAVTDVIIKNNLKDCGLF
Tau FP inhib = inhibitors of human tau fibril formation; AID 1468; P10636; K18 P301L tau heparin fibrillization, Alexa594 FP, 6 h; 280,000 tested, 0.39% active; Potency, µM (titrated, usually from 57.7 µM), inactives show top-dose activity, negative = inhibition, usual class: inhibitors; note: nearly all actives have a fitted effect of over 55% in size
Target sequence (P10636 561-689 P618L limits assumed): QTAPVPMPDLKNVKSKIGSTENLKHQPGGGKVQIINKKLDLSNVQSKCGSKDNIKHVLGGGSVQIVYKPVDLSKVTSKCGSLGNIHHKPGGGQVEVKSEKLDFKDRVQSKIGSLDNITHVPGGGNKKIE
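Human tau K18 […] P301L fragment, 15 uM unlabeled plus 0.24 uM Alexa 594-labeled tau (final), with compound and 20 uM heparin in 100 mM sodium acetate pH 7; 6 hr at 37 C, then Alexa 594 FP read.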
Tau fluor counter = counter-screen for tau fibril formation inhibitors. Potency, µM (titrated, usually from 57.7 µM), for the others: at the top dose activity change, negative = decrease. 280,000 tested, 0.93% active. tau K18 P301L Alexa594 fluorescence, heparin fibrillization; note: nearly all actives have a fitted effect of over 55% in size
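Human tau K18 P301L (15 uM unlabeled, 0.24 uM Alexa 594-labeled) in 100 mM sodium acetate pH 7 with 20 uM heparin, 6 hr at 37 C. ThT 30 uM added, 1 hr ambient; Alexa 594 FP and total fluorescence read at 555/632 nm.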
Tau fibril ThT = blocks human tau fibril formation measured by thioflavin T; P10636; recombinant tau K18 P301L (four-repeat tau fragment), heparin-induced fibrillization, ThT fluorescence; Potency, µM (highest dose often 57.4 µM), for the others: top-dose activity, negative = inhibition, hits mostly inhibitors; 270,000 tested, 2.1% active; AID 1460; note: nearly all actives have a fitted effect of over 55% in size
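In this qHTS, human K18 P301L tau is incubated with compound and heparin for 6 hr at 37 C, and Thioflavin T fluorescence then reports fibril load.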
KDM4E inh = inhibitors of human JMJD2E histone demethylase | B2RXH2 | JMJD2E catalytic domain, FDH-coupled NADH fluorescence (FDH is formaldehyde dehydrogenase) | Potency, µM (highest dose often 57.1 µM), for the others: at the top dose activity change, negative = inhibition, usual class: inhibitors | 230,000 tested, 1.6% active; active = well fitted inhibition curve with a large enough effect, not every such curve was filed as active; inconclusive = small, poorly fitted or top-dose-only effect, or another doubt; inactive = no such curve, though single readings can be large or run the other way;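 note: 0% = wells with enzyme and -100% = buffer wells without enzyme; nearly all actives have a fitted effect of over 50% in size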
An asterisk follows results filed as active; ? = inconclusive; · = not tested or not shown; ! = not confirmed by another sample; [ ] = dose if it differs, or a comment. Unless noted, calls come from the whole dose curve; as a rule, active = well fitted curve in the direction sought with a large enough effect; inconclusive = small, poorly fitted or top-dose-only effect, or another doubt; inactive = no such curve, though single readings can be large; an effect the other way counts as inactive or inconclusive. Unless noted, % is set by controls: 0 for no effect and ±100 for the full control effect; potency is the fitted concentration of half-maximal effect.

SMILES	GoLoco inh red	Tau FP inhib	Tau fluor counter	Tau fibril ThT	KDM4E inh
CCCCOC(=O)C1=C(C)NC2(O)c3ccccc3C(=O)C12O (centres undefined)	1%	?	-11%	10µM*	-20%
CC(=O)N1CCc2nc3sc(C(=O)Nc4ccc(Cl)cc4F)c(N)c3c(C(F)(F)F)c2C1	·	-8%	-17%	?	·
CCOc1ccc2nc(N3CCCC(C(=O)Nc4cc(Cl)c(OC)cc4OC)C3)sc2c1 (centres undefined)	·	2%	?	?	·
Cc1ccc(S(=O)(=O)NCc2nc(-c3cccc(C)c3)no2)cc1	·	-10%	-24%	-11%	·
COc1ccc(/C=N/NC(=O)c2ccc(CN3C(=O)c4cccc5cccc3c45)cc2)cc1O	4%	4%	?	?	?
Cc1cc(C)cc(NC(=O)Cn2c(=O)n(C(C)C)c(=O)c3oc4ccccc4c32)c1	·	-18%	-19%	8%	·
CCN(CC)c1nc(N)c2c(N)nc3c(c2c1C#N)CC(c1ccccc1)O3 (centres undefined)	-4%	12%	32µM*[quencher]	?	?
CO[C@]12C[C@@H](COC(=O)c3cncc(Br)c3)CN(C)[C@@H]1Cc1cn(C)c3cccc2c13	13µM*!	-2%	-9%	?	?
Cc1cccc(N2CCN(C(=O)c3cccn4c(=O)c5cc(Cl)ccc5nc34)CC2C)c1 (centres undefined)	·	5%	-29%	-14%	·
Cc1ccc(-c2cn3c(n2)sc2cc(C(=O)NC4CCCCC4)ccc23)cc1	·	-1%	-9%	-9%	·
O=C(N/N=C/c1cc2c3c(c1O)CCCN3CCC2)c1ccccc1O	28µM*	-5%	11µM*[quencher]	13µM*	32µM*
CC(=O)Nc1ccccc1	-58%	8%	-1%	-1%	-2%
CCOc1cc(C2Nc3cccc4cccc(c34)N2)ccc1O	-13%	?	5µM*[quencher]	6.3µM*	3%
O=C(/C=C/NNC(=O)c1ccc(Br)cc1)c1ccccc1	3%	-3%	?	25µM*	-12%
O=C(Nc1ccc(F)c(Cl)c1)N1CC=C(c2c[nH]c3ccccc23)CC1	·	?	7.9µM*[quencher]	6.3µM*	·
COCCN1CCc2nc(SCC(=O)Nc3ccc(C)c(Cl)c3)[nH]c(=O)c2C1	·	-1%	-9%	15%	·
COc1cccc(NC(=O)Nc2nnc(CC(=O)Nc3ccccc3)s2)c1	4%	13µM*	?	-3%	-29%
Oc1c(C=Nc2cccnc2)sc2ccccc12	39%	11%	-12%	13µM*	?
CCCSc1ncc(Cl)c(C(=O)N2CCN(c3cccc(Cl)c3)CC2)n1	·	0%	-19%	-15%	·
CCOc1ccc(S(=O)(=O)Nc2cccc(OC)c2)c2cccnc12	·	?	-18%	-6%	·
COC(=O)c1cc(NC(=O)c2cc(-c3ccc(C(F)(F)F)cc3)oc2C(F)(F)F)ccc1N1CCOCC1	4%	8%	1µM*[quencher]	·	?
O=C(CSC1=Nc2ccccc2N=C(c2ccc(F)cc2)C1)NCc1ccc(Cl)cc1	·	-3%	-17%	-7%	·
COc1cc2c(C#N)c(N3CCN(C)CC3)nc(N)c2c(N)n1	7%	9%	-4%	-8%	?
Cc1cc(C)c(NC(=O)Cn2c(=O)n(Cc3ccco3)c(=O)c3ccc(C(=O)NC4CCCC4)cc32)c(C)c1	·	-11%	0%	5%	·
CCN(CC)c1ccc(/C=C2/SC(=O)N(C(C)C)C2=O)o1	95%	-3%	-18%	18µM*	-15%
SMILES	GoLoco inh red	Tau FP inhib	Tau fluor counter	Tau fibril ThT	KDM4E inh
Cc1cc(SCC(=O)NN=C2CCN(C(C)C)CC2)c(C)cc1Br	-1%	-3%	-4%	-10%	10%
Brc1ccc(C2Nc3cccc4cccc(c34)N2)o1	-27%	?	?	?	3.2µM*
COc1ccc(CNC(=O)C(C#N)c2nc3ccccc3nc2N2CCN(C)CC2)cc1 (centres undefined)	9%	-1%	-30%	16µM*	0%
O=C(C1CCN(S(=O)(=O)Cc2ccccc2)CC1)N1CCN(c2ccc(F)cc2)CC1	·	2%	-6%	1%	·
Cc1nnc(NC(=O)CCN2C(=O)/C(=C\c3ccccc3)SC2=S)s1	8%	-10%	-8%	?	0%
CC(C)CCNC(=O)c1ccc2c(c1)N(Cc1ccccc1F)C(=O)c1ccccc1S2=O (centres undefined)	·	-7%	-23%	5%	·
O=C1/C(=C/c2cccnc2)CCc2c1[nH]c1ccccc21	23%	-1%	-23%	7.1µM*	-9%
COc1ccc(OC)c(-c2cc(C3CCN(c4ncccc4[N+](=O)[O-])CC3)[nH]n2)c1	-14%	1%	-5%	-15%	-2%
CN1/C(=C\P(=O)(N(C)C)N(C)C)C(C)(C)c2ccccc21	226%	?	?	32µM*	4%
COc1ccc(N/C=C\C(=O)c2ccc(Br)cc2)cc1OC	0%	0%	-10%	3.2µM*	8%
c1cc(CNc2ccc(N3CCOCC3)cc2)ccn1	-3%	?	?	22µM*	?
COc1ccc(Cl)cc1NC(=O)c1c(NCc2sccc2C)sc2c1CCCC2	·	?	?	4µM*	·
O=C(Cn1c(=O)n(Cc2nc(-c3ccccc3)no2)c(=O)c2ccccc21)Nc1cccc(Cl)c1	·	28µM*	-27%	?	·
CCOc1ccccc1-c1noc(CSc2nnc(-c3ccccc3)n2-c2ccc(OC)cc2)n1	·	1%	-16%	-11%	·
CC1CC(OCC(O)C[N+]2(C)CCOCC2)CC(C)(C)C1 (centres undefined)	2.2µM*	-7%	-4%	-1%	-2%
Nc1ccccc1C(=O)/C=C\c1ccc2c(c1)OCO2	·	5%[11.6 µM]	?	1.3µM*	·
CCC(=O)N1CCc2cc(S(=O)(=O)NC(C(=O)NCCc3ccc(OC)c(OC)c3)C(C)C)ccc21 (centres undefined)	·	-8%	1%	0%	·
COc1ccc(NC(=O)NC(C)c2c(-n3cccc3)sc3c2CCN(C)C3)c(OC)c1 (centres undefined)	·	-1%	-15%	-9%	·
COc1cccc(N=Nc2c(N)[nH]n3c(=O)c4c(nc23)CCCC4)c1	-2%	3%	?	1.4µM*	-4%
C(=N\Nc1nc2ccccc2[nH]1)/c1ccc2c(c1)OCCO2	17%	12%	?	4µM*	-18%

From PubChem BioAssay
